According to PubChem BioAssay:
Activity calls are given as the source filed them.

Assay: E. coli acrAB mutant growth effects, primary screen, E. coli filamentation inducers, strain DRC39, OD650, 48 h (AID 1179);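 note: screen aims at cell division blockers that make cells filament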
Conditions: E. coli DRC39 delta-acrAB growth, higher = more signal, called active from +8 up or from −8 down
For `CCCC[C@@H]1C[C@H]1[C@@H](NS(=O)(=O)c1cccc2cccnc12)c1ccc(-c2ccccc2)cc1`, the z-score was -0.166 (inactive). With `CC(C)N1CC=CC23O[C@@H]4C=CCCOC(=O)C4[C@H]2C(=O)N(CCCCCCO)[C@@H]3C1=O` (stereo not given in full) the z-score was 0.541 (inactive). With `CC(C)=C1C(=O)C(c2ccccc2)=C2CN3C(=O)N(CCc4ccccc4)C(=O)[C@]3(Cc3ccc(F)cc3)[C@H]21` the z-score was -0.853 (inactive). With `CO[C@H]1O[C@H](CO)[C@@H](OC(=O)Nc2ccc(C#N)cc2)[C@H](OC(=O)c2cc3ccccc3[nH]2)[C@H]1OC(=O)c1cc2ccccc2[nH]1` the z-score was 2.93 (inactive). In the case of `[N-]=[N+]=NCc1ccccc1[C@@H]1OC(c2ccc(OCCCO)cc2)=N[C@]1(Cc1ccccc1)C(=O)N1CCOCC1`, the z-score is reported as 0.917 (inactive). With `CC(C)c1ccc(NN2C(C(O)c3ccc4c(c3)OCO4)C=CC3C(=O)N(c4ccccc4)C(=O)C32)cc1` (stereo not given) the z-score was -0.563 (inactive). In the case of `COCC(=C=CC[C@@H](O)c1ccccc1OCCO)CCO`, the z-score is reported as 1.16 (inactive). With `CC(C)OC(=O)C=C1C[C@@H](c2ccc(C#N)cc2)O[C@@H](c2ccc(C#N)cc2)O1` the z-score was -0.182 (inactive). With `CC(C)(C)N1CC=CC23O[C@@H]4C=CCCOC(=O)C4[C@H]2C(=O)N(CCCCCO)[C@@H]3C1=O` (stereo not given in full) the z-score was 0.762 (inactive).

Assay: RPMI8226 myeloma cell viability, profiling panel, resazurin fluorescence, basal, 24 h, PK04 Diversity Set (AID 1180);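 note: RPMI8826 multiple myeloma cell line at 5000 cells per well; test concentration not given here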
Conditions: higher = more signal
For `CN(C)CCCNC(=O)[C@@H]1c2ccccc2C(=O)N(Cc2ccccc2)[C@H]1c1ccc(CO)cc1`, the z-score was 0.791. In the case of `COc1ccc([Si](C)(C)[C@H]2[C@H](CC(=O)N3CCC[C@H]3CO)O[C@@]3(C(=O)N(Cc4cccc(N5C(=O)COc6ccccc65)c4)c4ccccc43)[C@@H]2C)cc1`, the z-score is reported as -0.524. With `C=CC[C@]1(C(=O)NCc2ccccc2)N=C(c2ccc(OCCCO)cc2)O[C@H]1c1ccccc1` the z-score was -0.0458. Molecule `COC(=O)[C@@]1(Cc2ccc(F)cc2)[C@H]2c3cc(C(=O)N(C)C)n(Cc4ccc(OC)c(OC)c4)c3C[C@H]2CN1C(=O)c1ccccc1` has a z-score of -0.484. For `O=C(CS)NCCCCCNC(=O)[C@H]1C[C@H]2C(=O)N3CCC[C@H]3C(=O)N2[C@H]1c1cccc(OCCO)c1`, the z-score was 0.472. `Cn1cccc1C(O)C1C=CC2C(=O)NC(=O)C2N1Nc1ccccn1` (stereo not given) gave a z-score of -0.868. In the case of `O=C1O[C@@H](c2ccccc2)[C@@H](c2ccccc2)N2[C@@H](c3ccc(OCCO)cc3)[C@]3(C(=O)Nc4ccccc43)[C@@H](C(=O)N3CCN(c4ncccn4)CC3)[C@H]12`, the z-score is reported as 0.652. Molecule `COC(=O)c1c(CC[C@@H](CO)NC(=O)N[C@H](Cc2ccccc2)Cn2cc(-c3ccccc3N)nn2)oc(C(C)=O)c1C(=O)OC` has a z-score of 0.336. `COC(=O)[C@@H]1N=C(c2ccc(OCCCO)cc2)O[C@@H]1c1ccccc1N=[N+]=[N-]` gave a z-score of 0.0154. `CCOC(=O)C1=CC[C@H]2C(=O)N(CC)C(=O)[C@@H]12` showed a z-score of 0.667. `C=C(/C(=C/C[C@H](OC(C)=O)c1ccc(OCCO)cc1)c1cnc2ccccc2c1)C(C)C` showed a z-score of -0.853. `N#Cc1ccc(NN2C(C(O)c3cc(C(F)(F)F)cc(C(F)(F)F)c3)C=CC3C(=O)N(c4ccccc4)C(=O)C32)cc1` (stereo not given) gave a z-score of -0.409. `COCCOC(=O)N1C(=O)[C@@]2(c3cc(C#CCNC(N)=O)ccc31)[C@H](c1ccccc1OCCO)N1[C@H](c3ccccc3)[C@H](c3ccccc3)OC(=O)[C@H]1[C@@H]2C(=O)N1CCN(c2ncccn2)CC1` showed a z-score of 0.241. Work on `CC(C)[Si]1(C(C)C)O[C@@H](c2ccccc2)c2cc(C3CC3)nc(-c3ccccc3)c21` yielded a z-score of 0.21. `COc1ccc([Si](C)(C)[C@@H]2[C@@H](CC(=O)N3CCC[C@H]3CO)O[C@]3(C(=O)N(Cc4cccc(N5CCC5=O)c4)c4ccccc43)[C@H]2C)cc1` gave a z-score of -3.51. In the case of `CN(C)c1ccc(C(O)C2C=CC3C(=O)N(c4ccccc4)C(=O)C3N2Nc2ccccc2F)cc1` (stereo not given), the z-score is reported as -1.02. `CCCCCN1CC=CC23O[C@@H]4C=CCOC(=O)[C@@H]4[C@H]2C(=O)N(CCCCCCO)[C@@H]3C1=O` (stereo not given in full) showed a z-score of 0.922. `CC(C)(C)OC(=O)CC[C@]1(C(N)=O)COC(c2ccc(OCCCO)cc2)=N1` showed a z-score of -0.751. With `CC(C)(C)OC(=O)CC[C@]1(C(=O)NCc2ccccc2)N=C(c2ccc(OCCCO)cc2)O[C@H]1c1ccccc1` the z-score was -0.135. `COc1ccc(CCNC(=O)[C@@H]2c3ccccc3C(=O)N(c3ccc(C)cn3)[C@H]2c2ccc(CO)cc2)cc1` showed a z-score of 1. Work on `CC1CC/C=C\[C@H]2OC34C=CCN(Cn5nnc6ccccc65)C(=O)[C@H]3N(CCO)C(=O)[C@@H]4C2C(=O)O1` (stereo not given in full) yielded a z-score of 1.04.
